In PubChem BioAssay (NCI):
The panel holds about 79,000 compounds, 15% with a hit somewhere; the sample as a whole holds those more often. Rule as the data show it: active = growth inhibition above about 70%; inactive = the rest.

Tests used:
[1] = NCI Yeast Anticancer Drug Screen. Data for the rad50 strain (AID 155);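 also: 0% = growth of vehicle-only cultures of the same strain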; settings: S. cerevisiae rad50 strain growth inhibition; at 50.0 µM; hits give high values
Method in brief: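 Readout: growth inhibition relative to vehicle-treated cultures. Compound exposure was carried out in a genetically defined yeast strain deficient in DNA damage repair.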

[2] = NCI Yeast Anticancer Drug Screen. Data for the mec2-1 strain (AID 157); settings: S. cerevisiae mec2-1 strain, at 50.0 µM, hits give high values
Method in brief: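 Readout is yeast growth inhibition, normalised to vehicle-treated controls, in the mec2-1 strain exposed to compound.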

[3] = NCI Yeast Anticancer Drug Screen. Data for the sgs1 mgt1 strain (AID 161);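 also: 0% = growth of cultures given vehicle only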; settings: S. cerevisiae sgs1 mgt1 strain, at 50.0 µM, hits give high values
Method in brief: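 Yeast cells carrying a defined DNA-repair defect were exposed to test compounds. Growth inhibition was measured relative to vehicle-treated controls.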

[4] = NCI Yeast Anticancer Drug Screen. Data for the cln2 rad14 strain (AID 165);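 also: 0% = growth equal to vehicle treated cultures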; settings: S. cerevisiae cln2 rad14 strain, at 50.0 µM, hits give high values
Method in brief: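 Relative to vehicle controls, growth inhibition of compound-treated cln2 rad14 yeast was recorded.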

[5] = NCI Yeast Anticancer Drug Screen. Data for the bub3 strain (AID 167); settings: S. cerevisiae bub3 mutant strain, at 50.0 µM, hits give high values
Method in brief: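 Readout: yeast growth inhibition, expressed relative to vehicle-only wells. The test organism is a mutant strain from a panel with lesions in DNA repair or checkpoint genes.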

[6] = NCI Yeast Anticancer Drug Screen. Data for the mlh1 rad18 strain (AID 175); settings: S. cerevisiae mlh1 rad18 strain growth inhibition; at 50.0 µM; hits give high values
Method in brief: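 Test agents were incubated with a yeast strain of defined genotype (DNA damage repair defect). Inhibition of growth was derived by comparison with vehicle-exposed cultures.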

Measured: growth inhibition

COc1cccc(/C=C2\S/C(=N/Nc3nc(C)c(C)s3)NC2=O)c1O
inactive: [1] 7.7% | [2] 16.3% | [3] 20.8% | [4] 18% | [5] -8.65% | [6] 2.2%

COc1ccc(C(C)c2cc(OC)c(OC)cc2OC)cc1 (stereo not drawn)
inactive: [1] 17.6% | [2] 10.8% | [3] 25.6% | [4] -29.2% | [5] 44.2% | [6] 37.8%

COc1ccc(C(=O)N/N=C/c2cccc3ccccc23)cc1
inactive: [1] -3% | [2] 36.5% | [3] 13% | [4] -23.1% | [5] 43.8% | [6] 33.6%

Cc1ccc(S(=O)(=O)OC2CC(C(C)(C)C)CCC2c2ccccc2)cc1 (stereo not drawn)
inactive: [1] -29.1% | [2] -7% | [3] -48.9% | [4] -84.2% | [5] -5.15% | [6] 5.9%

Nc1ccc(Cl)cc1C(=O)Oc1ccccn1
inactive: [1] 6.9% | [2] -0.65% | [3] -6.25% | [4] -0.4% | [5] -5.5% | [6] -0.7%

O=C1C=C(Sc2ccccc2)c2nccc3c2c1nc1ccccc13
inactive: [1] 34.9% | [2] 7.6% | [3] 20.4% | [4] 6.55% | [5] 20.1% | [6] 30%

CCCCc1ccc(N=Nc2ccccc2)cc1
inactive: [1] -9.35% | [2] -17.5% | [3] -15.6% | [4] -59% | [5] -6.05% | [6] -32.2%

COc1ccc(COC(=O)Nc2cccc(Cl)c2)cc1OC
inactive: [1] -11.5% | [2] 30% | [3] 20.1% | [4] -24.2% | [5] 30.8% | [6] 35.8%

COc1cc(/C=C/c2cc(/C=C/c3ccc(O)c(OC)c3)c([N+](=O)[O-])cc2[N+](=O)[O-])ccc1O
inactive: [1] 66.3% | [2] 23.8% | [3] 42.4% | [4] -4.45% | [5] 7.15% | [6] 47.7%

C=C1C(=O)[C@@]23CC1C(O)[C@@H](OC(C)=O)[C@@H]2C1(C)C(OC(C)=O)C[C@@H](OC(C)=O)C(C)(C)[C@@H]1C[C@H]3OC(C)=O (stereo partly drawn)
inactive: [1] 16.1% | [2] 11.9% | [3] 14% | [4] 22.4% | [5] 2.05% | [6] 0.15%

O=C1CCCCC1COCC1CCCCC1=O (stereo not drawn)
inactive: [1] -4.8% | [2] 2.65% | [3] -2.15% | [4] -17.6% | [5] 5.25% | [6] -21.4%

C=CCOc1cc(=O)[nH]c2ccccc12
inactive: [1] -14.1% | [2] -4.4% | [3] -0.9% | [4] -51.1% | [5] -0.45% | [6] 2.9%

O=C1C=C(O)C(=C/C=C/C=C/c2c(O)cc(O)cc2O)C(O)=C1
inactive: [1] -12.4% | [2] -13.6% | [3] -2.65% | [4] 10.2% | [5] 6.65% | [6] -5.7%

COC(=O)CSc1[nH]c2nc(C)nc(Nc3ccccc3)c2c1C#N
inactive: [1] -13.8% | [2] -19.2% | [3] -9.85% | [4] -6.75% | [5] -27.8% | [6] 16.1%

O=C(Nc1ccccc1C/C(=N/O)c1ccc2c(c1)OCO2)c1ccccc1
inactive: [1] 51.5% | [2] 0.4% | [3] 54.1% | [4] -32% | [5] 3.55% | [6] 23.4%

COc1ccc(C(=O)/C=c2/c(CC(=O)c3ccc(OC)cc3)nc3nnc(N)n23)cc1
inactive: [1] 15.5% | [2] -4.05% | [3] -6.25% | [4] 21.9% | [5] 1.45% | [6] 8.6%

CCC(=O)NCC(=O)O
inactive: [1] -4.15% | [2] -10.6% | [3] -16.1% | [4] 0.3% | [5] 8.15% | [6] -6.15%

O=c1[nH]nc(-c2ccc(Cl)cc2)c2cc(Cl)c(Cl)cc12
inactive: [1] -6.45% | [2] -11.3% | [3] -10.7% | [4] -57.9% | [5] -5.2% | [6] -20.7%
